Measured values taken from article PMC7862700, “An all-to-all approach to the identification of sequence-specific readers for epigenetic DNA modifications on cytosine”.

Experiments:
Test in all cases: DAPPL (digital affinity profiling via proximity ligation, sequencing); 10 mM Tris-HCl pH 7.5, 50 mM NaCl, 1 mM DTT, 4% glycerol, room temperature, 30 min; GST-TFs on glutathione beads, 16-mer random dsDNA library, 0.1% formaldehyde crosslink after washing; high values mean tight binding
FLI1 = molecular target: T1, FLI1 (Homo sapiens, UniProt Q01543 1-452); settings: protein: recombinant; tags: N-terminal GST; dsDNA, one strand shown
T1 sequence: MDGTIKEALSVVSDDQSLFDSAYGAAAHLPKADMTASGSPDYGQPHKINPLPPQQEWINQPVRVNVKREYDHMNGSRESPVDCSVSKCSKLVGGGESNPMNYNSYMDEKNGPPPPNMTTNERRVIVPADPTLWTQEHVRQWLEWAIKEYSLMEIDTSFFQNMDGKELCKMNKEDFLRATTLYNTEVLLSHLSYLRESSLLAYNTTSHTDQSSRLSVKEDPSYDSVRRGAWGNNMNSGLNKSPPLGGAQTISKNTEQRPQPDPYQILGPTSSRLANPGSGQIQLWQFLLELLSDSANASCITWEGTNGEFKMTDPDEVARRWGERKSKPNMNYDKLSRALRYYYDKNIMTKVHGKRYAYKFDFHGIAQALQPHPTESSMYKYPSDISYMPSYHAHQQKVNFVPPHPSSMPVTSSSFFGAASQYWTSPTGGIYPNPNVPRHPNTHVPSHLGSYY
Summary of the method: (§1)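 The binding signal reported is, for every hexamer, its read frequency for a factor over its read frequency for the tag-only sample. Reads came from pools of yeast-expressed, GST-fused human transcription factors on glutathione beads, barcoded with DNA and mixed with that sample, which were incubated with 200 nmole of a random double-stranded 16-mer DNA library in Tris/NaCl/DTT/glycerol buffer at room temperature for 30 min. After washing, the pools were crosslinked with 0.1% formaldehyde, proximity-ligated with BsaI/T4 ligase for 1 h at 37 °C, PCR-amplified and sequenced on an Illumina NextSeq500.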

ELK1 = molecular target: T2, ELK1 (Homo sapiens, UniProt P19419 1-428); settings: protein: recombinant; tags: N-terminal GST; dsDNA, one strand shown
T2 sequence: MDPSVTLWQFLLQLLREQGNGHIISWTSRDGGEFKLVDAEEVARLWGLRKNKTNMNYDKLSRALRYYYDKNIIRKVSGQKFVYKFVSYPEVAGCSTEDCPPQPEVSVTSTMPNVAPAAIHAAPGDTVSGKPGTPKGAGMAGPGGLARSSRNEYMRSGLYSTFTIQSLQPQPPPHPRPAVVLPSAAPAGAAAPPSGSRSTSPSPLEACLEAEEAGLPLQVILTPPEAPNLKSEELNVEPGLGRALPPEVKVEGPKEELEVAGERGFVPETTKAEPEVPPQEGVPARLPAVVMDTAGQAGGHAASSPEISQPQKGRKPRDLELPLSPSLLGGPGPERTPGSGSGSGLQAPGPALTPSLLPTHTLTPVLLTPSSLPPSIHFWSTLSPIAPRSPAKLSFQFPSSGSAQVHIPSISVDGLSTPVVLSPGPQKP
Summary of the method: as §1

GABPA = molecular target: T3, GABPA (Homo sapiens, UniProt Q06546 1-454); settings: protein: recombinant; tags: N-terminal GST; dsDNA, one strand shown
T3 sequence: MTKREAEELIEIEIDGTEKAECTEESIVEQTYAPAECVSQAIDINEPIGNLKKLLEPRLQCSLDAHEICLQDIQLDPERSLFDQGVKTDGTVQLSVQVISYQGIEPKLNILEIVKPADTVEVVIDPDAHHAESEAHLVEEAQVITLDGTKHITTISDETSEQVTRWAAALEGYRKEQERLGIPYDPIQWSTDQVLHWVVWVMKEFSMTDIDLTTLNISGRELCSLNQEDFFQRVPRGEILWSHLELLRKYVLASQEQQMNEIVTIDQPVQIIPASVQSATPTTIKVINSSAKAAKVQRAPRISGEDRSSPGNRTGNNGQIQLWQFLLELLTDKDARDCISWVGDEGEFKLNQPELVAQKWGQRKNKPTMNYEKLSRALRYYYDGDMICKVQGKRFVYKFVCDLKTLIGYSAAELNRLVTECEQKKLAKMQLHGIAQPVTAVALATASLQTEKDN
Summary of the method: as §1

ERG = molecular target: T4, ERG (Homo sapiens, UniProt P11308 1-479); settings: protein: recombinant; tags: N-terminal GST; dsDNA, one strand shown
T4 sequence: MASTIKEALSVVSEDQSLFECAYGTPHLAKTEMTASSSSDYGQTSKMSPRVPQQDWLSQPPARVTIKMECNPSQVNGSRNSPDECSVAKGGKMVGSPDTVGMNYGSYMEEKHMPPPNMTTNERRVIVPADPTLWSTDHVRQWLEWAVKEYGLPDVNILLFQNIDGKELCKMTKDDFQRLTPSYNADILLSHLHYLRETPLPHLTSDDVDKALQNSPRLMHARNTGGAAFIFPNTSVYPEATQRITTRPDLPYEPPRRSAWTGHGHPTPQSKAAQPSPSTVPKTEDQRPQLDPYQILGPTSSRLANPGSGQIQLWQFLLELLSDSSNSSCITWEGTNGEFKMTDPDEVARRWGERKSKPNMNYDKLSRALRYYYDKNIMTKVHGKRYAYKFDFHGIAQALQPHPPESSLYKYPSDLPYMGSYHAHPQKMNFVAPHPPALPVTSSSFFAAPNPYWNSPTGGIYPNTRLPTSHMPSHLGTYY
Summary of the method: as §1

ELF1 = ELF1 (Homo sapiens, UniProt P32519 1-619); settings: protein: recombinant; tags: N-terminal GST; dsDNA, one strand shown
ELF1, sequence (P32519 whole entry): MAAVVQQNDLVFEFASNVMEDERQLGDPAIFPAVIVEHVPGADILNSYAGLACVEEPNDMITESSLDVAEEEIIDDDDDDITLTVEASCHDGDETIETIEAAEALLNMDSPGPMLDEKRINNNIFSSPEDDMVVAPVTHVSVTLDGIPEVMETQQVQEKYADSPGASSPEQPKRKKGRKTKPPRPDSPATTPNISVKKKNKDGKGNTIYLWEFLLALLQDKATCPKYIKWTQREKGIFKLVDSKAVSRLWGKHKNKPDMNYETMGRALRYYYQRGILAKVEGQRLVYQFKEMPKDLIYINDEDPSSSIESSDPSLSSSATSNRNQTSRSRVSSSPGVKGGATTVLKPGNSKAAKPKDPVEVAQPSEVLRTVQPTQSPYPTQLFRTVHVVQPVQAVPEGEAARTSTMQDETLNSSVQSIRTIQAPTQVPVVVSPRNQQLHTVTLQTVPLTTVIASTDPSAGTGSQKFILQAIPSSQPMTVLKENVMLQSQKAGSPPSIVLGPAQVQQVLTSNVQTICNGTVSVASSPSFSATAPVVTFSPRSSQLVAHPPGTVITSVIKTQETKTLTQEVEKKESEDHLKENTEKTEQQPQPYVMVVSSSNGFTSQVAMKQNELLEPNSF
Summary of the method: as §1

EHF = molecular target: T5, EHF (Homo sapiens, UniProt Q9NZC4 1-300); settings: protein: recombinant; tags: N-terminal GST; dsDNA, one strand shown
T5 sequence: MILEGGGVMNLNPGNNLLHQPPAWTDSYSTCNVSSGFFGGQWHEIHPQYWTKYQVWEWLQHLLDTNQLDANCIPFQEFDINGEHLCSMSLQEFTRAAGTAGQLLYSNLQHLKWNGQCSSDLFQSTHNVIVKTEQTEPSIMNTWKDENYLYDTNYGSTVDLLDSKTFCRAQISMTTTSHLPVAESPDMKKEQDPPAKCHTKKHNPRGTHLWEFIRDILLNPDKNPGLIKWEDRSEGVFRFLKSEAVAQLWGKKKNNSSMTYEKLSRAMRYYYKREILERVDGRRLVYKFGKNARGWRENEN
Summary of the method: as §1

SPI1 = SPI1 (Homo sapiens, UniProt P17947 1-270); settings: protein: recombinant; tags: N-terminal GST; dsDNA, one strand shown
Summary of the method: as §1

SPIB = SPIB (Homo sapiens, UniProt Q01892 1-262); settings: protein: recombinant; tags: N-terminal GST; dsDNA, one strand shown
SPIB, sequence (Q01892 whole entry): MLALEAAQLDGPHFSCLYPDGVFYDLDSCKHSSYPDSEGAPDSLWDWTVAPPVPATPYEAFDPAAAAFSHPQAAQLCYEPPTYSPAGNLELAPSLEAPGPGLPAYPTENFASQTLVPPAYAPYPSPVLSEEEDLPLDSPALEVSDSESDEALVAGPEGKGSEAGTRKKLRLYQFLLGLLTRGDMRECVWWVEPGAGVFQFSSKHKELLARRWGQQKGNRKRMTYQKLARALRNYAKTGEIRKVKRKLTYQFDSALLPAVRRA
Summary of the method: as §1

ELK3 = molecular target: T6, ELK3 (Homo sapiens, UniProt P41970 1-407); settings: protein: recombinant; tags: N-terminal GST; dsDNA, one strand shown
T6 sequence: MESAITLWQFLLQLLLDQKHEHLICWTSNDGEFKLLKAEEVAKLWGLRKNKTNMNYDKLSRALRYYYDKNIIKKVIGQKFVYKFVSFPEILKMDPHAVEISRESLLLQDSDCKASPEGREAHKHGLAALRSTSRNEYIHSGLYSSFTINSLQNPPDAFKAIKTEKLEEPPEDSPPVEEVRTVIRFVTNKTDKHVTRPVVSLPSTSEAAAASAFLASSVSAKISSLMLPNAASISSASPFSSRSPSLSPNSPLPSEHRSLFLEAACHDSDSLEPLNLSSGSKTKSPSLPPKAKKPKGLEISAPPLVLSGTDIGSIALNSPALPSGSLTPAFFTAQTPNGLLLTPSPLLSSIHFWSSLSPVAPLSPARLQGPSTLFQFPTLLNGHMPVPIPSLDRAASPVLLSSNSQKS
Summary of the method: as §1

FEV = molecular target: T7, FEV (Homo sapiens, UniProt Q99581 1-238); settings: protein: recombinant; tags: N-terminal GST; dsDNA, one strand shown
T7 sequence: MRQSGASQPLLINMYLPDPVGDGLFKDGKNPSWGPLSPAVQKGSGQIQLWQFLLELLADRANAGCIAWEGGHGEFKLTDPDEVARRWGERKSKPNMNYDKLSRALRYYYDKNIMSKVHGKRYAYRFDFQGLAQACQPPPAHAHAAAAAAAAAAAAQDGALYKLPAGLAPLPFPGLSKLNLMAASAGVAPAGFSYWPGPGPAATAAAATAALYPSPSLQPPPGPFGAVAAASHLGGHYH
Summary of the method: as §1

ETV5 = ETV5 (Homo sapiens, UniProt P41161 1-510); settings: protein: recombinant; tags: N-terminal GST; dsDNA, one strand shown
ETV5, sequence (P41161 whole entry): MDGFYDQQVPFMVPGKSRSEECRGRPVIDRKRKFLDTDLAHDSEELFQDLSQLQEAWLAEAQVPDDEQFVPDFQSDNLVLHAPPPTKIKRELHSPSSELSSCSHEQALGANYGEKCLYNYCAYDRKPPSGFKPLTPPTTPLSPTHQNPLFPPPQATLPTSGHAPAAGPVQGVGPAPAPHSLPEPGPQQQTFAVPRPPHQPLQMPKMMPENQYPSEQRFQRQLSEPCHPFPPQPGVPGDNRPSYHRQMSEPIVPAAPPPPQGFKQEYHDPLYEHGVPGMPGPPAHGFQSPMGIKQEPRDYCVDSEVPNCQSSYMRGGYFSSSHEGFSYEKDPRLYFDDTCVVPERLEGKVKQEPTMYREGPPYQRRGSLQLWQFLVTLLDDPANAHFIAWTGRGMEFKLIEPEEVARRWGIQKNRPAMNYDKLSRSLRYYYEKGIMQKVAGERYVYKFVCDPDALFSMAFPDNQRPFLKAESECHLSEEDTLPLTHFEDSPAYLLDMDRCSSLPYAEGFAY
Summary of the method: as §1

HSF1 = HSF1 (Homo sapiens, UniProt Q00613 1-529); settings: protein: recombinant; tags: N-terminal GST; chain copies: 3; dsDNA, one strand shown
HSF1, sequence (Q00613 whole entry): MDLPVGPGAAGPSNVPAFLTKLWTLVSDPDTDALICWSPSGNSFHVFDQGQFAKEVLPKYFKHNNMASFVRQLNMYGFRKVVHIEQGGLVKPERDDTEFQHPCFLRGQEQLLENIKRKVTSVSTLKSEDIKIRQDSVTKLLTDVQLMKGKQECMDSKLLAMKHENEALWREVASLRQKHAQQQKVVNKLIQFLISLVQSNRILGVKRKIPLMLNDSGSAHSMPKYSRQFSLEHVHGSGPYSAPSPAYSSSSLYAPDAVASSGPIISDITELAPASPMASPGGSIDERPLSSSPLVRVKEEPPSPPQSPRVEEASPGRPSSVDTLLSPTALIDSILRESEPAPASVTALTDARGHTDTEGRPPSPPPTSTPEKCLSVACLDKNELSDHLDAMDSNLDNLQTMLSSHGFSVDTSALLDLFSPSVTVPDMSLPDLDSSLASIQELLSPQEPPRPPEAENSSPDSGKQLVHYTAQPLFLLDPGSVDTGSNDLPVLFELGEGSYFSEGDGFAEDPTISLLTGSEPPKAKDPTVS
Summary of the method: as §1

SPIC = molecular target: T8, SPIC (Homo sapiens, UniProt Q8N5J4 1-248); settings: protein: recombinant; tags: N-terminal GST; dsDNA, one strand shown
T8 sequence: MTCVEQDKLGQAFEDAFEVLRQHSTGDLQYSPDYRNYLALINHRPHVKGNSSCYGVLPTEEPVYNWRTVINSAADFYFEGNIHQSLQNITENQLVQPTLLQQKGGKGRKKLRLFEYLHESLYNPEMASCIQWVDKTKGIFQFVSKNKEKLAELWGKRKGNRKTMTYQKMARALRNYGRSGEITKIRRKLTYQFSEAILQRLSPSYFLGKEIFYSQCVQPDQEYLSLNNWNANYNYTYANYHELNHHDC
Summary of the method: as §1

ELF4 = ELF4 (Homo sapiens, UniProt Q99607 1-663); settings: protein: recombinant; tags: N-terminal GST; dsDNA, one strand shown
ELF4, sequence (Q99607 whole entry): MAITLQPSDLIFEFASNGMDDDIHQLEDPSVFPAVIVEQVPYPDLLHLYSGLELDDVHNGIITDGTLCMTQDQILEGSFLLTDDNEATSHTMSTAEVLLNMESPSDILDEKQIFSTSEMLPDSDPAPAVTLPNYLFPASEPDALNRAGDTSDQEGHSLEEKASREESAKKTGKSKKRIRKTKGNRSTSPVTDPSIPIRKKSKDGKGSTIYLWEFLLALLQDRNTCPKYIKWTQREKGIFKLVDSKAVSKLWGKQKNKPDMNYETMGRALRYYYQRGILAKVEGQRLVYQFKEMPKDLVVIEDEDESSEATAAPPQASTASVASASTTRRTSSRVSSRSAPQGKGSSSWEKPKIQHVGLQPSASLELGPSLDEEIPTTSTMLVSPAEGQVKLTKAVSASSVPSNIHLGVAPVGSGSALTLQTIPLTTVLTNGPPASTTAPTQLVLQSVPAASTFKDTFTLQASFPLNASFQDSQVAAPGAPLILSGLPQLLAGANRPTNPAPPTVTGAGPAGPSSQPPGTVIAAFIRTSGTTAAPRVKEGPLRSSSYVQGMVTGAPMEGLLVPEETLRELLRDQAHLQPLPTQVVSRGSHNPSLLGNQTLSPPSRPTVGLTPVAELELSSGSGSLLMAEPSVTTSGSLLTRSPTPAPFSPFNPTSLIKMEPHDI
Summary of the method: as §1

ELK4 = molecular target: T9, ELK4 (Homo sapiens, UniProt P28324-2 1-405); settings: protein: recombinant; tags: N-terminal GST; dsDNA, one strand shown
T9 sequence: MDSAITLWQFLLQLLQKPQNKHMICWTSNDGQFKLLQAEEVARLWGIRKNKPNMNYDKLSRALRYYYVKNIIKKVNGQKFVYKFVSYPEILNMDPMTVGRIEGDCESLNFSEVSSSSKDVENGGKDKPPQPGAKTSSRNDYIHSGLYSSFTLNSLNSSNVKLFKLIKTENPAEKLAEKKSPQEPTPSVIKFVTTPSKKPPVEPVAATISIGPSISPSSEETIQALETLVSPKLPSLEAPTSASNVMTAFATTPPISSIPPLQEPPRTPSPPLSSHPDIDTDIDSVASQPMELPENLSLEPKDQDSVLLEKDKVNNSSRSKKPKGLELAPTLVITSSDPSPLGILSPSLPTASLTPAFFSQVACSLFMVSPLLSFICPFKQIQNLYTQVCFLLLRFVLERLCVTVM
Summary of the method: as §1

ELF3 = molecular target: T10, ELF3 (Homo sapiens, UniProt P78545 1-371); settings: protein: recombinant; tags: N-terminal GST; dsDNA, one strand shown
T10 sequence: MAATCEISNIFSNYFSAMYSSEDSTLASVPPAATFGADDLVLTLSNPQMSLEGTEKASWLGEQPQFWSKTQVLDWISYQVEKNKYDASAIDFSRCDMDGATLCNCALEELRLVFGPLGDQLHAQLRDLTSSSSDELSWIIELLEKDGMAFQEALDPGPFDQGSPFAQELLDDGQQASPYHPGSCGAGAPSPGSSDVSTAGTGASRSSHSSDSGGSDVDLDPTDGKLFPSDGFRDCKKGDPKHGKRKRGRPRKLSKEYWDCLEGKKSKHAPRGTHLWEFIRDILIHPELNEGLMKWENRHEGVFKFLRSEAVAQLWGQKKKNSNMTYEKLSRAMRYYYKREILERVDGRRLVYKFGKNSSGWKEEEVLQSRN
Summary of the method: as §1

CRX = CRX (Homo sapiens, UniProt O43186 1-299); settings: protein: recombinant; tags: N-terminal GST; dsDNA, one strand shown
CRX, sequence (O43186 whole entry): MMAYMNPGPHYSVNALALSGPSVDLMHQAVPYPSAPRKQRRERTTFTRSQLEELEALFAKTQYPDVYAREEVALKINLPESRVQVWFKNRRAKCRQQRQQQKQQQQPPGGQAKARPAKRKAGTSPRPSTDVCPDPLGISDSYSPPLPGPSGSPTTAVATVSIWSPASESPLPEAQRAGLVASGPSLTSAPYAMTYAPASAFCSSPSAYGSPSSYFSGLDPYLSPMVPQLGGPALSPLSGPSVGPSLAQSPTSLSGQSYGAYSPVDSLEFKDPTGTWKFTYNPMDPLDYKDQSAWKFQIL
Summary of the method: as §1

ETV1 = ETV1 (Homo sapiens, UniProt P50549 1-477); settings: protein: recombinant; tags: N-terminal GST; dsDNA, one strand shown
ETV1, sequence (P50549 whole entry): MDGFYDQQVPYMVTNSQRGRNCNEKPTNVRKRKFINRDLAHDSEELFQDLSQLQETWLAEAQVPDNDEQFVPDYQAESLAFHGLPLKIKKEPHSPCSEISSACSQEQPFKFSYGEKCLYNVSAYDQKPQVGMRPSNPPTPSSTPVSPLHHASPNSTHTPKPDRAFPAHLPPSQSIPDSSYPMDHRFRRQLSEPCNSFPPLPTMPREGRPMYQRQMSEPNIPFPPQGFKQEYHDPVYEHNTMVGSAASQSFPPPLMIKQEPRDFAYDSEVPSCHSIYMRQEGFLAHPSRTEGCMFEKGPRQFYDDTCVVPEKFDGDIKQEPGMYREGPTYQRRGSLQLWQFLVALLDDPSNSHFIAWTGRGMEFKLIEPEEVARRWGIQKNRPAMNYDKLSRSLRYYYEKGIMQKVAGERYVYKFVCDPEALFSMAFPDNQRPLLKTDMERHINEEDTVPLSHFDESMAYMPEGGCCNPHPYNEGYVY
Summary of the method: as §1

How did the binding signal (FLI1) turn out when TCCCAA was run?
The binding signal was 1.14 fold enrichment (6-mer frequency, TF over GST control).

What about the binding signal (ELK1) of the same sequence?
Its binding signal is 1.2 fold enrichment (6-mer frequency, TF over GST control).

What about the binding signal (GABPA) of the same sequence?
The binding signal was 1.25 fold enrichment (6-mer frequency, TF over GST control).

What about the binding signal (ERG) of the same sequence?
The binding signal was 1.28 fold enrichment (6-mer frequency, TF over GST control).

And the binding signal (ELF1)?
Its binding signal is 1.3 fold enrichment (6-mer frequency, TF over GST control).

And the binding signal (EHF)?
Its binding signal is 1.31 fold enrichment (6-mer frequency, TF over GST control).

And the binding signal (SPI1)?
Its binding signal is 1.2 fold enrichment (6-mer frequency, TF over GST control).

And the binding signal (SPIB)?
The binding signal was 1.15 fold enrichment (6-mer frequency, TF over GST control).

What about the binding signal (ELK3) of the same sequence?
Its binding signal is 1.28 fold enrichment (6-mer frequency, TF over GST control).

What about the binding signal (FEV) of the same sequence?
Its binding signal is 1.17 fold enrichment (6-mer frequency, TF over GST control).

What about the binding signal (ETV5) of the same sequence?
Its binding signal is 1.2 fold enrichment (6-mer frequency, TF over GST control).

What about the binding signal (HSF1) of the same sequence?
The binding signal was 1.11 fold enrichment (6-mer frequency, TF over GST control).

And the binding signal (SPIC)?
Its binding signal is 1.17 fold enrichment (6-mer frequency, TF over GST control).

What about the binding signal (ELF4) of the same sequence?
The binding signal was 1.24 fold enrichment (6-mer frequency, TF over GST control).

And the binding signal (ELK4)?
The binding signal was 1.09 fold enrichment (6-mer frequency, TF over GST control).

And the binding signal (ELF3)?
Its binding signal is 1.16 fold enrichment (6-mer frequency, TF over GST control).

What about the binding signal (CRX) of the same sequence?
The binding signal was 1.23 fold enrichment (6-mer frequency, TF over GST control).

And the binding signal (ETV1)?
The binding signal was 1.2 fold enrichment (6-mer frequency, TF over GST control).
